Source: PubChem BioAssay (Tox21)
Results filed as inconclusive are left out. Active and inactive are the calls of the source. Calls come from the whole dose curve; as a rule, active = well fitted curve in the direction sought with a large enough effect in the repeat runs; inconclusive = weak or mixed curves; inactive = no such curve, though single readings can be large; an effect the other way counts as inactive or inconclusive.

Tests used:
[1] = qHTS RealTime-Glo MT Cell Viability Assay in HepG2 cells - 8 hour (AID 1224873); conditions: RealTime-Glo luminescence; series mostly up to 76.8 µM; note: nearly all actives have a fitted effect of over 55% in size
In short: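 HepG2 cells (600/well) mixed with RealTime-Glo MT reagent, settled 5 h at 37 C/5% CO2 before compound addition. Nonlytic NanoLuc luminescence from viable-cell prosubstrate reduction read repeatedly during 40 h treatment at 37 C.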

[2] = qHTS RealTime-Glo MT Cell Viability Assay in HEK293 cells - 40 hour (AID 1224874); conditions: RealTime-Glo luminescence; max response: hits give low values; note: nearly all actives have a fitted effect of over 50% in size; note: potency is the fitted concentration of half-maximal effect
In short: (§1)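 Luminescence, which tracks viable cell number through reduction of the prosubstrate to a NanoLuc substrate, was read over continuous 37 C culture. Cells (600/well) were premixed with reagent and rested 5 h before 23 nL of compound in DMSO was pinned.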

[3] = A CellTox Green Cytotoxicity Assay to monitor cytotoxicity in HEK293 cells - 24 hour (AID 1224875); conditions: CellTox Green fluorescence, hits give high values; series mostly up to 76.8 µM; note: nearly all actives have a fitted effect of over 45% in size
In short: (§2)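 Fluorescence from a DNA-binding dye excluded by viable cells was measured repeatedly in the same HEK293 wells (600 cells/well) during continuous compound exposure at 37 C. Each assay gives one read point: 0, 8, 16, 24, 32 or 40 h.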

[4] = A CellTox Green Cytotoxicity Assay to monitor cytotoxicity in HepG2 cells - 16 hour (AID 1224876); conditions: CellTox Green fluorescence; series mostly up to 76.8 µM; note: nearly all actives have a fitted effect of over 45% in size
In short: (§3)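 Real-time cytotoxicity: fluorescence of a cell-impermeant cyanine dye binding DNA of dead HepG2 cells, measured repeatedly (0–40 h) during compound exposure at 37 C. Cells seeded 600/well with reagent, dosed after 5 h.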

[5] = qHTS RealTime-Glo MT Cell Viability Assay in HepG2 cells - 32 hour (AID 1224877); conditions: RealTime-Glo luminescence; series mostly up to 76.8 µM; note: nearly all actives have a fitted effect of over 55% in size
In short: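 Cell number in HepG2 cultures estimated from NanoLuc luminescence generated by metabolic reduction of a prosubstrate by living cells. The homogeneous, nonlytic format allowed repeated reads at 0, 8, 16, 24, 32 and 40 h of compound exposure.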

[6] = A CellTox Green Cytotoxicity Assay to monitor cytotoxicity in HepG2 cells - 40 hour (AID 1224879); conditions: CellTox Green fluorescence; series mostly up to 76.8 µM; note: nearly all actives have a fitted effect of over 40% in size
In short: as §3

[7] = qHTS RealTime-Glo MT Cell Viability Assay in HEK293 cells - 0 hour (AID 1224880); conditions: RealTime-Glo luminescence; series mostly up to 76.8 µM; note: top concentration of the series differs between compounds; nearly all actives have a fitted effect of over 45% in size
In short: as §1

[8] = A CellTox Green Cytotoxicity Assay to monitor cytotoxicity in HEK293 cells - 32 hour (AID 1224881); conditions: CellTox Green fluorescence; series mostly up to 76.8 µM; note: nearly all actives have a fitted effect of over 40% in size
In short: as §2

[9] = A CellTox Green Cytotoxicity Assay to monitor cytotoxicity in HepG2 cells - 24 hour (AID 1224878); conditions: CellTox Green fluorescence; series mostly up to 76.8 µM; note: nearly all actives have a fitted effect of over 45% in size
In short: as §3

[10] = A CellTox Green Cytotoxicity Assay to monitor cytotoxicity in HepG2 cells - 0 hour (AID 1224882); conditions: CellTox Green fluorescence; series mostly up to 76.8 µM; note: nearly all actives have a fitted effect of over 35% in size
In short: as §3
% is set by controls: 0 for no effect and ±100 for the full control effect.

CCOCCOCCOCC
inactive: outcome [1] | max response [2] 4.8% | outcome [3] | outcome [4] | outcome [5] | Potency [6] | Potency [7] | Potency [8]

CCCCNc1ccc(C(=O)OCCN(C)C)cc1
inactive: outcome [1] | max response [2] -3.43% | outcome [3] | outcome [4] | outcome [5] | outcome [9] | Potency [6] | Potency [7] | outcome [10]

Nc1ccc2cc(S(=O)(=O)O)cc(O)c2c1
inactive: outcome [1] | max response [2] 0.478% | outcome [3] | outcome [4] | outcome [5] | outcome [9] | Potency [6] | Potency [8] | outcome [10]

CCOc1cc(NC(C)=O)ccc1C(=O)OC
inactive: outcome [1] | max response [2] -4.96% | outcome [3] | outcome [4] | outcome [5] | outcome [9] | Potency [6] | Potency [7] | outcome [10]

CCN1CCc2nc(N)oc2CC1
inactive: outcome [1] | max response [2] 0.505% | outcome [3] | outcome [4] | outcome [5] | Potency [6] | Potency [7] | Potency [8]

Cc1cccc(OCC(O)CNC(C)(C)C)c1C (configuration not stated)
inactive: outcome [1] | max response [2] 0.394% | outcome [3] | outcome [4] | outcome [5] | outcome [9] | Potency [7] | Potency [8]

CN=C(NC#N)Nc1ccc(C2=NNC(=O)CC2C)cc1 (configuration not stated)
inactive: outcome [1] | max response [2] 11.7% | outcome [3] | outcome [4] | outcome [5] | outcome [9] | Potency [6] | Potency [7] | outcome [10]

O=C(c1ccc(O)cc1)c1ccc(O)c(O)c1O
inactive: outcome [1] | max response [2] -10.5% | outcome [3] | outcome [4] | outcome [5] | Potency [6] | Potency [7] | Potency [8]

CCCCCCCCC(=O)Cl
inactive: outcome [1] | max response [2] 10.1% | outcome [3] | outcome [4] | outcome [5] | Potency [6] | Potency [7] | Potency [8]

CCCCCCOc1ccccc1C(N)=O
inactive: outcome [1] | outcome [3] | outcome [4] | outcome [5] | outcome [9] | Potency [7]
active: Potency [2] 10.7 µM

CC(C)=O
inactive: outcome [1] | max response [2] 0.384% | outcome [3] | outcome [4] | outcome [5] | outcome [9] | Potency [7] | Potency [8] | outcome [10]

O=C(NCCc1c[nH]c2ccccc12)c1cccnc1
inactive: outcome [1] | max response [2] -11.8% | outcome [3] | outcome [4] | outcome [5] | outcome [9] | Potency [6] | Potency [7] | outcome [10]

CC(C)(C)c1nnc(NS(=O)(=O)c2ccc(N)cc2)s1
inactive: outcome [1] | max response [2] 2.09% | outcome [3] | outcome [4] | outcome [5] | outcome [9] | Potency [7] | Potency [8] | outcome [10]

C=COCCOCCOCCOC=C
inactive: outcome [1] | max response [2] 1.1% | outcome [3] | outcome [4] | outcome [5] | outcome [9] | Potency [7] | Potency [8] | outcome [10]

C=C(C)C(=O)OCCOP(=O)(O)OCCOC(=O)C(=C)C
inactive: outcome [1] | max response [2] -2.48% | outcome [3] | outcome [4] | outcome [5] | outcome [9] | Potency [7] | outcome [10]

CNC(=O)[C@H]1O[C@@H](n2cnc3c(NCc4cc(Cl)ccc4OCc4cc(C)no4)ncnc32)[C@H](O)[C@@H]1N
inactive: outcome [1] | max response [2] 0.414% | outcome [3] | outcome [4] | outcome [5] | outcome [9] | Potency [6] | Potency [7] | outcome [10]

CCCCC(CC)COCCO (configuration not stated)
inactive: outcome [1] | max response [2] -0.338% | outcome [3] | outcome [4] | outcome [5] | outcome [9] | Potency [6] | Potency [7] | outcome [10]

O=C(NCCN1CCOCC1)c1ccc(Cl)cc1
inactive: outcome [1] | max response [2] 5.6% | outcome [3] | outcome [4] | outcome [5] | outcome [9] | Potency [7] | Potency [8] | outcome [10]

O=C(CCNNC(=O)c1ccncc1)NCc1ccccc1
inactive: outcome [1] | max response [2] 3.81% | outcome [3] | outcome [4] | outcome [5] | Potency [7] | Potency [8] | outcome [10]

CC(C)C[C@H](NC(=O)CNC(=O)[C@H](Cc1ccc(O)cc1)NC(=O)[C@H](CO)NC(=O)[C@H](Cc1c[nH]c2ccccc12)NC(=O)[C@H](Cc1cnc[nH]1)NC(=O)[C@@H]1CCC(=O)N1)C(=O)N[C@@H](CCCN=C(N)N)C(=O)N1CCC[C@H]1C(=O)NCC(N)=O (stereo in doubt)
inactive: outcome [1] | max response [2] 12.8% | outcome [3] | outcome [4] | outcome [5] | Potency [6] | Potency [7] | Potency [8] | outcome [10]

CCNC(=O)C1CC(C)CCC1C(C)C (configuration not stated)
inactive: outcome [1] | max response [2] 2.62% | outcome [3] | outcome [4] | outcome [9] | Potency [6] | Potency [7] | Potency [8] | outcome [10]

O=C(OCC1(COC(=O)c2cccnc2)CCCC(COC(=O)c2cccnc2)(COC(=O)c2cccnc2)C1O)c1cccnc1
inactive: outcome [1] | max response [2] 1.63% | outcome [3] | outcome [4] | outcome [5] | Potency [6] | Potency [7] | outcome [10]

Nc1ccc([N+](=O)[O-])c(N)c1
inactive: outcome [1] | max response [2] -10.3% | outcome [3] | outcome [4] | outcome [9] | Potency [6] | Potency [7] | Potency [8] | outcome [10]

CCOC(=O)[C@H](CCc1ccccc1)N[C@@H](C)C(=O)N1C(=O)N(C)C[C@H]1C(=O)O
inactive: outcome [1] | max response [2] 1.75% | outcome [3] | outcome [4] | outcome [5] | Potency [6] | Potency [7] | Potency [8] | outcome [10]

CC(C)(C)OC(=O)c1ccc(O)cc1
inactive: outcome [1] | max response [2] -26.7% | outcome [3] | outcome [4] | outcome [5] | Potency [7] | outcome [10]

CC(C)OC(=O)CCCCC(=O)OC(C)C
inactive: outcome [1] | max response [2] 13.3% | outcome [3] | outcome [4] | outcome [5] | Potency [6] | Potency [7] | Potency [8] | outcome [10]
